Bioassay records as filed in PubChem.
Hsp90 Hop PPI: qHTS Assay for Disrupters of an Hsp90 Co-Chaperone Interaction; Hsp90 C-terminal peptide / TPR2A (Hop) interaction, human; AlphaScreen TPR2A-His6 binding biotin-Hsp90 C-terminal peptide; Potency, µM (top dose mostly 57 µM), for inactives: at the top dose activity change, negative = inhibition; hit rate 0.44% among 71,000; active = well fitted curve in either direction with a large enough effect; inconclusive = small, poorly fitted or top-dose-only effect, or another doubt; also: potency is read from the fitted curve at half-maximal effect; % is scaled to controls: 0 for no effect and ±100 for the full control effect
Pol III holo inh: qHTS Assay for Inhibitors of DNA Polymerase III Holoenzyme System; reconstituted DNA polymerase III holoenzyme replication, biochemical; Potency, µM (top dose mostly 57.1 µM), for the others: top-dose activity change, negative = inhibition; hit rate 0.25% among 71,000; AID 603, 2007; also: potency is read from the fitted curve at half-maximal effect; % is scaled to controls: 0 for no effect and ±100 for the full control effect
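Reconstituted *E. coli* holoenzyme (0.35 nM Pol III, 1 nM beta, 154 nM SSB, 2 nM primase) was preincubated with compound for 15 min at RT. Synthesis on 1.4 nM ssM13Gori ran 35 min, then was stopped with PicoGreen/EDTA and read as dsDNA fluorescence.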
TsaE inh: qHTS Assay for Inhibitors of YjeE; purified YjeE enzyme, qHTS inhibition assay; Potency, µM; hit rate 0.05% among 71,000; AID 605, 2007
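Fluorescence polarization of a BODIPY Texas Red–ADP probe (2 uM) bound to purified YjeE (10 uM) was read after 15 min room-temperature incubation with compounds. Loss of polarization marks inhibitors; ADP serves as titrated control.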
BRCT inh green: qHTS Assay for Inhibitors of BRCT-Phosphoprotein Interaction (Green Fluorophore). Breast cancer type 1 susceptibility protein (Homo sapiens), P38398. AID 875, 2007. hit rate 0.05% among 75,000. BRCA1 BRCT-phosphopeptide binding, green fluorescence polarization. Potency, µM (series often up to 76.9 µM), inactives show top-dose activity change, negative = inhibition, usual class: inhibitors;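 also: potency is read from the fitted curve at half-maximal effect; plate controls were peptide without protein for full effect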
Target sequence (P38398 whole entry, looked up): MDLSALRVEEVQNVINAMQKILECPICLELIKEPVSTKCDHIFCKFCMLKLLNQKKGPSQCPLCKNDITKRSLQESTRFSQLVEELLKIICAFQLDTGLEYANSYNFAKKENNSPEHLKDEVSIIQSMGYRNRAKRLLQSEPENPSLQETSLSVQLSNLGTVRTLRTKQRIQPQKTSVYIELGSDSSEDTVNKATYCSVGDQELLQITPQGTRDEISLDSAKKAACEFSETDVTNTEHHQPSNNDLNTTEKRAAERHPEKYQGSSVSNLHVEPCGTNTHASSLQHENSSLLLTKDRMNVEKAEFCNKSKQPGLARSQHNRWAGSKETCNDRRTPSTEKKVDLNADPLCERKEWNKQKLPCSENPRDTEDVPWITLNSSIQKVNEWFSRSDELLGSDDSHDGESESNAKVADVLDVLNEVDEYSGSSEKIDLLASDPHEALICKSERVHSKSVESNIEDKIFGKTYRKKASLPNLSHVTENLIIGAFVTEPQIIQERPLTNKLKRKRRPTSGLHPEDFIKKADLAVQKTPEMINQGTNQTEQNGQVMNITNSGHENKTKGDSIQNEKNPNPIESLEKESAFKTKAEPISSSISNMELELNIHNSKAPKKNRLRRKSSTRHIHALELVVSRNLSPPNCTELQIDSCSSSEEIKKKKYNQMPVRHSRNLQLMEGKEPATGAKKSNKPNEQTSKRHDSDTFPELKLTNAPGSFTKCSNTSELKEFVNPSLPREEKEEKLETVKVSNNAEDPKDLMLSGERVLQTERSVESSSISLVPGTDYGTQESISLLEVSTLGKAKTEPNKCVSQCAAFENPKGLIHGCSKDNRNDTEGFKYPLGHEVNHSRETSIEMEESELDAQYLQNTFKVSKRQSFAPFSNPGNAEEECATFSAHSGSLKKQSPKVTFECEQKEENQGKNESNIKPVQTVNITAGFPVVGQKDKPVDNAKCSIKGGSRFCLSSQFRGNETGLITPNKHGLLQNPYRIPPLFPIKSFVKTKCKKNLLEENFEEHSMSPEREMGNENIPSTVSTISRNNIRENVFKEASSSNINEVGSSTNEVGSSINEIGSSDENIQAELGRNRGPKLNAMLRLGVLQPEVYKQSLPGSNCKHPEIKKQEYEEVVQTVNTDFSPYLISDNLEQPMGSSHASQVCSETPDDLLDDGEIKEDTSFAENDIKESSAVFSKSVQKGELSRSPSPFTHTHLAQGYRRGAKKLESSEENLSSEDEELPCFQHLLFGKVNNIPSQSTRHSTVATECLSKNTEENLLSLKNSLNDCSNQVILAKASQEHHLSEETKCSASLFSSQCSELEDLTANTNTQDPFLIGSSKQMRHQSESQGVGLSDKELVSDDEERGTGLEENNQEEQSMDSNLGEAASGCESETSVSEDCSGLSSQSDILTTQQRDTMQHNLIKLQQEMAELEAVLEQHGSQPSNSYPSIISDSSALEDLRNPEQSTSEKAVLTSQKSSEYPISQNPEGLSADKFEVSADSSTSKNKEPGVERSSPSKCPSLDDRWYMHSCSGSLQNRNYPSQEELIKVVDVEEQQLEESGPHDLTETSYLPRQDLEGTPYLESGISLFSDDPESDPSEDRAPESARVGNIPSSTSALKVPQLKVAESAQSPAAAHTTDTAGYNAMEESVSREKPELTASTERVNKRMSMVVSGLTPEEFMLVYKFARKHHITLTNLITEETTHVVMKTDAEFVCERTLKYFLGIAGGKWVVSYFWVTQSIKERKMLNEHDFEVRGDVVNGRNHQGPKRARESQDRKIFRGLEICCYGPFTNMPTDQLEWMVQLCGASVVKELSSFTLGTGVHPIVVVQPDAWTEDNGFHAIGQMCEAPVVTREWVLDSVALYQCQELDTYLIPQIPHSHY
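Fluorescence polarization: His-tagged BRCT (~35 kDa BRCA1 C-terminus, 250 nM) bound to 100 nM fluorescein-labeled phosphorylated 10-aa BACH1 peptide, pH 7.3 phosphate buffer with DTT and Tween 20. Compounds incubated 12 min at room temperature; inhibition read as lowered polarization.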
BRCT inh red: qHTS Assay for Inhibitors of BRCT-Phosphoprotein Interaction (Red Fluorophore); BRCT-phosphopeptide binding, red fluorescence polarization; hit rate 0.03% among 75,000; Potency, µM (top dose mostly 76.9 µM), without a hit: at the top dose activity change, negative = inhibition, hits mostly inhibitors; AID 892, 2007; also: % is scaled to controls: 0 for no effect and ±100 for the full control effect
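Fluorescence polarization: 100 nM His-tagged BRCA1 BRCT with 100 nM TAMRA-labelled phospho-BACH1 decapeptide, phosphate buffer pH 7.3 with 150 mM NaCl, DTT, 0.01% Tween 20; 12 min RT. Binding inhibition seen as FP decrease.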
Tau filament bind: qHTS Assay for Tau Filament Binding. hit rate 2% among 71,000. recombinant tau filaments, thioflavin S fluorescence, 15 h; filaments grown with octadecylsulfate alongside compound. Potency, µM (top dose mostly 57.1 µM), inactives show at the highest dose activity change, negative = inhibition. AID 596, 2007;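 also: potency is read from the fitted curve at half-maximal effect; % is scaled to controls: 0 for no effect and ±100 for the full control effect; actives lower thioflavin S fluorescence by blocking filaments or displacing dye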
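Tau 2 uM in ThS buffer dispensed; compound added; 60 uM ODS added (finals 1 uM tau, 30 uM ODS); 15 h 37 C; fluor ex450/em510.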
Active calls of the source: *; i = inactive; ? = inconclusive; nt = not tested or not shown; ! = a repeat was not active; [ ] = dose if it differs, or a comment. Sampled rows, rich in hits. Any-hit rate of the full collection: about 2.3%. Unless noted, calls follow the shape of the dose curve; as a rule, active = well fitted curve in the direction sought with a large enough effect; inconclusive = small, poorly fitted or top-dose-only effect, or another doubt; inactive = no such curve, though single readings can be large; an effect the other way counts as inactive or inconclusive.

SMILES	Hsp90 Hop PPI	Pol III holo inh	TsaE inh	BRCT inh green	BRCT inh red	Tau filament bind
CCS(=O)(=O)Nc1cc(-c2nc3cccnc3s2)ccc1C	0%	-4%	i	4%	-2%	1%
CC(=O)c1cccc(NC(=O)Cc2cccs2)c1	-6%[11 µM]	10%[11.4 µM]	i	2%	-3%	4µM*
CN(C)CCCNc1cc(O)c2c(c1O)C(=O)c1ccccc1C2=O	?	?	i	-1%[15.4 µM]	?	1µM*
O=C(O)c1cccnc1C(=O)O	3.2µM*	-1%	i	-4%	-2%	?
O=C1c2ccccc2C(Nc2cccnc2)N1Cc1ccc2c(c1)OCO2 (centres undefined)	-3%[2.3 µM]	-2%	i	-2%	1%	-2%
O=C(O)CN(CC(=O)O)Cc1cc2c(-c3ccccc3C(=O)O)c3cc(CN(CC(=O)O)CC(=O)O)c(=O)cc-3oc2cc1O	nt	nt	nt	0.13µM*	0.63µM*	nt
COc1ccc(Oc2ncc3nc(-c4cc(F)cc(F)c4)c(=O)n(C4CC4)c3n2)cc1	-3%	-8%	i	-2%	2%	20µM*
O=C(O)c1cc(O)c2c(c1)[C@H]([C@H]1c3cc(C(=O)O)cc(O)c3C(=O)c3c(O[C@@H]4OC(CO)C(O)C(O)C4O)cccc31)c1cccc(O[C@@H]3OC(CO)C(O)C(O)C3O)c1C2=O (some centres undefined)	nt	nt	nt	-6%[3.08 µM]	6.3µM*	nt
Cc1cc(C)c(/C=C2/C(=O)Nc3ccccc32)[nH]1	?	-6%	i	?	-5%	1µM*
COc1ccc2noc3c2c1C(=O)c1ccccc1-3	?	482%	i	3.2µM*	-10%	i
CC(=O)NCCNc1nc(-c2ccc3c(c2)OCO3)nc2ccccc12	-2%	1%	i	-1%	1%	-3%
CCCCNc1nc(C)nc2c1nc(-c1ccccc1)n2C(C)CCCN(CC)CC (centres undefined)	-3%	-2%	i	1%	1%	62%
COC(=O)[C@@]1(Cc2ccc(OC)cc2)[C@H]2c3cc(C(=O)N4CCCC4)n(CCc4c[nH]c5cc(F)ccc45)c3C[C@H]2CN1C(=O)c1ccccc1	-16%	5%	i	25%	0%	63%
O=C(Oc1ccccc1)N1CCC2(CC1)CCN(c1ccncc1)CC2	2%	-5%	i	-1%	0%	46%
CCOC(=O)N/N=C1/C[C@@H](O)[C@@H](O)[C@@H]2[C@@H]3C(=O)N(Cc4ccccc4)C(=O)[C@H]3CC[C@H]12	nt	nt	nt	-3%[15.4 µM]	1%[15.4 µM]	nt
Cc1nc(NCCCn2ccnc2)c2ccccc2n1	-1%	1%	i	-3%	1%	12%
COc1ccc(CNC(=O)c2cc3c(=O)n4ccccc4nc3n(Cc3ccco3)c2=N)cc1	-12%	-17%	i	-4%	-9%	229%
CC1=C(/C=C/C(C)=C/C=C/C(C)=C/C(=O)Nc2ccc(O)cc2)C(C)(C)CCC1	-9%	-10%	i	-5%	2%	3.2µM*
CC(C)COC(=O)C(C#N)c1nc2ccccc2nc1N1CCN(Cc2ccccc2)CC1 (centres undefined)	-9%	-1%	i	-2%	1%	2µM*
Cc1ccc2c(c1)NCCO2	-20%	-7%	i	0%	-3%	32µM*
CCOC(=O)c1sc(NC(=O)CSc2nnc(Cc3ccccc3)o2)c(C#N)c1C	-8%	-3%	i	5%	-1%	20µM*
c1ccc(-c2nc3nonc3nc2-c2ccccc2)cc1	?	5%	i	-3%	-1%	?
COCc1cc(=O)[nH]c(Nc2nc(C)c3ccc(C)cc3n2)n1	-2%	-1%	i	2%	-1%	2%
Cc1ccc2oc(-c3ccccc3)c(O)c(=O)c2c1	5%	-3%	i	-1%	-4%	32µM*
